Only some compounds are listed: those with a hit (about 12% of all), similar ones and a draw of the others.
Sm TGR inh – blocks Schistosoma mansoni thioredoxin glutathione reductase; AID 485364; purified TGR, DTNB reduction, TNB absorbance 405 nm; Potency, µM (top dose mostly 114 µM), without a hit: top-dose activity change, negative = inhibition, hits mostly inhibitors; Q962Y6; 3% of 360,000 active; also: % is scaled to controls: 0 for no effect and ±100 for the full control effect; nearly all actives have a fitted effect of over 60% in size
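Kinetic colorimetric format: TGR-catalysed, NADPH-driven DTNB reduction monitored via TNB absorbance. Enzyme dispensed at 20 nM; compound exposure 15 min at room temperature before reaction start.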
AmpC detergent – AmpC beta-lactamase inhibition with detergent present; P00811; 0.041% of 370,000 active; AmpC hydrolysis of nitrocefin, absorbance 480 nm, 0.01% Triton; AID 485294; Potency, µM (top dose mostly 114 µM), inactives show at the highest dose activity change, negative = inhibition, usual class: inhibitors;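 also: 0% = no-compound wells and -100% = no-enzyme wells; nearly all actives have a fitted effect of over 25% in size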
Target sequence (P00811 whole entry, looked up): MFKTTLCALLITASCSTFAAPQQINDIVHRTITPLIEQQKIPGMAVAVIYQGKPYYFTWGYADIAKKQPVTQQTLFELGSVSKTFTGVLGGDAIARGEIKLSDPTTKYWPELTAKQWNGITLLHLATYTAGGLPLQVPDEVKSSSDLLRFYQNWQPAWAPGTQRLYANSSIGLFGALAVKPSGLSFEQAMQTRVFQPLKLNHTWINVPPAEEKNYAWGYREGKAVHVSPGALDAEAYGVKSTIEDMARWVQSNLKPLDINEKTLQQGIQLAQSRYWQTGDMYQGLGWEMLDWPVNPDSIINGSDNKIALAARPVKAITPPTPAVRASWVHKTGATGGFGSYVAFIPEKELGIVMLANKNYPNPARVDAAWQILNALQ
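AmpC (5.3 nM in the dispensed reagent) in 20 mM phosphate pH 7.0 with 0.01% (detergent screen) or 0.0001% Triton X-100 was preincubated with compounds for 15 min at room temperature. Nitrocefin was then added from an 800 uM solution, and hydrolysis was followed at 480 nm.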
Pf growth 48h – P. falciparum growth inhibition at 48 hours (one generation) | P. falciparum luciferase growth in erythrocytes, 48 h | Potency, µM (top dose mostly 28.7 µM), without a hit: top-dose activity change, negative = inhibition, usual class: inhibitors | AID 504832 | 5.9% of 310,000 active; also: % is scaled to controls: 0 for no effect and ±100 for the full control effect
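Firefly luciferase activity from engineered P. falciparum reports growth; inhibitors lower the luminescent signal. Cultures contained 2% hematocrit erythrocytes at 0.1% final parasitemia.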
AmpC no deterg – inhibitors of E. coli AmpC beta-lactamase without detergent | P00811 | AmpC nitrocefin hydrolysis, absorbance 480 nm, 0.0001% Triton | Potency, µM (highest dose often 57.1 µM), for inactives: at the highest dose activity change, negative = inhibition, usual class: inhibitors | 0.52% of 330,000 active;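 also: plate controls were no compound for no effect and no enzyme for full effect; nearly all actives have a fitted effect of over 20% in size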
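20 mM phosphate pH 7.0 + 0.01% (detergent screen) or 0.0001% Triton X-100; 5.3 nM AmpC reagent; cpd preinc 15 min RT; nitrocefin (800 uM stock) to start; A480 q20 s × 4 min; Activity was normalised to no-enzyme and no-compound control wells.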
SARS PLpro yeast – SARS-CoV PLP inhibition in yeast; S. cerevisiae expressing SARS-CoV PLpro, growth rescue; Potency, µM (highest dose often 32.9 µM), for the others: top-dose activity, positive = growth rescue, most hits filed as activators; 0.19% of 330,000 active; AID 485353; calls by dose curve; also: 0% is about no effect; nearly all actives have a fitted effect of over 55% in size
Pf growth 96h – P. falciparum growth inhibition at 96 hours; P. falciparum luciferase reporter growth, 96 h; Potency, µM (highest dose often 28.7 µM), for the others: at the top dose activity change, negative = inhibition, most hits filed as inhibitors; 6.9% of 320,000 active; also: % is scaled to controls: 0 for no effect and ±100 for the full control effect
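P. falciparum expressing integrated firefly luciferase, in erythrocytes at 2% hematocrit, 0.05% parasitemia, incubated with compounds 96 h at 37 C, 5% CO2. Growth inhibition read as loss of luminescence; two-generation exposure targets delayed-death apicoplast inhibitors.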
The depositor's hits bear a star; ? = inconclusive; nt = no result shown; [ ] = dose if it differs, or a comment. Unless noted, calls follow the shape of the dose curve; as a rule, active = well fitted curve in the direction sought with a large enough effect; inconclusive = small, poorly fitted or top-dose-only effect, or another doubt; inactive = no such curve, though single readings can be large; an effect the other way counts as inactive or inconclusive. Potency is read from the fitted curve at half-maximal effect.

SMILES	Sm TGR inh	AmpC detergent	Pf growth 48h	AmpC no deterg	SARS PLpro yeast	Pf growth 96h
Cc1ccc(Cl)cc1NS(=O)(=O)c1cn(C)nc1C	-20%	-1%	12%	-21%	5%	1%
COc1ccc(CCNC(=O)c2cc(-c3cc(Cl)ccc3O)n[nH]2)cc1OC	-9%	0%	?	-44%	1%	-22%
CCc1nnc(NS(=O)(=O)c2ccc(NC(=O)c3ccc(S(=O)(=O)N(CC)CC)cc3)cc2)s1	1%	-4%	13µM*	-35%	1%	10%
O=C(CN1C(=O)COc2ccccc21)NCCCN1CCCC1	3%	2%	10%	11%	-7%	?
O=C(Cc1ccccc1)NNC(=O)c1ccc(Br)o1	0%	1%	28%	-9%	-4%	4%
Cc1ccc(S(=O)(=O)N(C)c2ccc(C(=O)N3CCN(Cc4ccc5c(c4)OCO5)CC3)cc2)cc1	0%	0%	nt	132%	7%	?
COC(=O)C1=C(C)NC(=O)/C1=C\N(C)C	25µM*	-7%	0%	-15%	-1%	29%
COc1ccc(CCNC(=O)C(C)n2nc(C)n3c(cc4occc43)c2=O)cc1OC (centres undefined)	-6%	-2%	2%	1%	10%	13µM*
CCOC(=O)N1CCc2c(sc(NC(=O)C3COc4ccccc4O3)c2C(N)=O)C1 (centres undefined)	3%	5%	?	15%	4%	9.3µM*
CCCCN(CC)CCNC(=O)c1cc2c(=O)oc3ccc(C)cc3c2s1	-7%	-6%	nt	nt	nt	nt
CCN1CCN(c2ccc(S(=O)(=O)N3CCCCC3)cc2NC(=O)Cc2ccc(Cl)c(Cl)c2)CC1	1%	-20%	10µM*	178%	-4%	10µM*
N#Cc1ccc(NC(=O)Nc2cccc(C#N)c2)cc1	-23%	-8%	12µM*	-50%	-3%	6.6µM*
CCOC(=O)C1=C(C)NC(=O)NC1c1ccc(OCC(=O)N2CCCCC2)cc1 (centres undefined)	-19%	-16%	2%	-10%	4%	3%
c1sc2[n+](c1C13CC4CC(CC(C4)C1)C3)CCS2	1%	-1%	2.3µM*	-5%	-11%	2.9µM*
COc1cc(OC)cc(C(=O)Nc2ccc(S(=O)(=O)N3CCCCC3c3cccnc3)cc2)c1 (centres undefined)	8%	-3%	nt	nt	nt	nt
COc1ccc(C2C3=C(CCCC3=O)N(CC(=O)O)C3=C2C(=O)CCC3)cc1Cl	50µM*	-12%	37%	-24%	8%	-17%
S=c1[nH]c2ccc3ccccc3c2[nH]1	nt	2%	21%	-16%	-5%	?
COc1ccc2[nH]cc(C(=O)CN3CCN(C/C=C/c4ccccc4)CC3)c2c1	-16%	2%	12µM*	56%	7%	10µM*
CCOC(=O)[C@H]1[C@H]2COc3cc(OC)ccc3[C@@H]2N2C(=O)CN(Cc3ccc(C)cc3)C(=O)[C@@]12C	-22%	4%	10µM*	148%	-16%	2.6µM*
Cc1ccc(S(=O)(=O)c2nc(-c3ccc(Cl)cc3)oc2N2CCCCCC2)cc1	40µM*	-2%	nt	nt	nt	nt
CCN(CC)c1ccc(S(=O)(=O)N2CCOCC2)cc1NC(=O)CN1CCc2ccccc2C1	nt	6%	10µM*	113%	0%	?
CCc1cccc(C)c1NC(=O)CSc1nc2ccccc2nc1Cc1ccccc1	3%	17%	nt	nt	nt	nt
CC(=O)c1cccc(NC(=O)NCc2ccc3c(c2)OCO3)c1	-8%	?	1%	-34%	?	3.7µM*
COc1ccc2c(c1)NC(c1ccc(N(C)C)cc1)c1cccn1-2 (centres undefined)	50µM*	17%	-18%	75%	-3%	?
COc1ccc(OC)c(-c2csc(N(CC3CCCO3)C(=O)Cc3ccccc3)n2)c1 (centres undefined)	16%	8%	?	-26%	1%	1.9µM*
SMILES	Sm TGR inh	AmpC detergent	Pf growth 48h	AmpC no deterg	SARS PLpro yeast	Pf growth 96h
COC(=O)c1scc(C)c1NC(=O)c1ccc(Cl)cc1	-8%	-4%	-6%	-11%	-1%	42%
CCOc1ccc2c(c1)c(=O)c(S(=O)(=O)c1ccccc1)cn2CC(=O)Nc1ccccc1OC	3%	4%	nt	nt	nt	nt
NC(=O)C1CCN(C(=O)c2ccc3nc(-c4ccccc4)c(-c4ccccc4)nc3c2)CC1	-1%	-4%	10µM*	156%	29%	?
CC(=O)Nc1ccc(NC(=O)CC2Nc3cccc4cccc(c34)NC2=O)cc1 (centres undefined)	?	-2%	39%	-26%	3%	-5%
CSc1cccc(NS(=O)(=O)c2ccc(-c3coc(C)n3)cc2)c1	-3%	-2%	-7%	-42%	-4%	4.7µM*
Cc1nc2cc(C(F)(F)F)ccc2n1C1CCN(Cc2nnnn2CCc2ccccc2)CC1	-17%	-4%	13µM*	232%	-6%	-1%
O=C(Nc1ccc(F)c(F)c1)c1cccnc1	16%[11.4 µM]	?	nt	-30%	0%	10µM*
C#CCOCCOCCOCCNc1nc(N2CCN(C(=O)[C@H](CCC(=O)O)n3cc(C(N)[C@H](C)CC)nn3)CC2)nc(N2CCN(C(=O)[C@H](Cc3cc4ccccc4[nH]3)n3cc(C(N)[C@H](C)CC)nn3)CC2)n1 (some centres undefined)	?	-1%	-11%	183%	1%	-16%
Cc1ccc(C(=O)Nc2cccc(C(=O)NC3CCCC3)c2)cc1	-26%	4%	56%	-40%	-6%	-11%
O=C(NCc1ccc2c(c1)OCO2)Nc1cccc(Cl)c1	9%	18%	22%	-44%	9%	2%
Cc1ccc(C)c(NC(=O)Cn2ccn(-c3ccc4c(c3)OCO4)c(=O)c2=O)c1	7%	-17%	31%	-3%	-3%	7%
CC(CC1CC(C)(C)OC1=O)C(=O)Nc1ccc([N+](=O)[O-])cc1 (centres undefined)	-12%	?	?	-2%	0%	1.7µM*
Cc1cccc(NC(=O)C[n+]2ccccc2)c1	9%	-13%	52%	-11%	-1%	?
Cc1ccccc1NC(=S)NC(=O)CCc1ccccc1	?	6%	?	-19%	16%	?
COc1ccc(S(=O)(=O)N2Cc3ccccc3CC2C(=O)Nc2ccc(O)cc2)cc1OC (centres undefined)	-7%	?	?	0.71µM*	2%	3.7µM*
CCOC(=O)c1cc(CC)sc1NC(=O)COc1ccccc1C	-4%	-5%	nt	nt	nt	nt
CCCCCCCNC(=O)C1(CC2CC(c3ccc(Cl)cc3)=NO2)CCN(C(=O)Cc2ccc(F)cc2)CC1 (centres undefined)	8%	-4%	1%	-24%	5%	12µM*

High-throughput results from PubChem.
